Source: PubChem BioAssay (NCATS)
Records with an inconclusive call do not appear. Activity calls are given as the source filed them. The call rests on the fitted dose curve; in most records, active means well fitted inhibition curve with a large enough effect; inconclusive means small, poorly fitted or top-dose-only effect; inactive means flat fitted curve, though single readings scatter.

Legend:
Assay in all cases: qHTS profiling for inhibitors of Plasmodium falciparum proliferation (AID 504749); further: nearly all actives have a fitted effect of over 60% in size
Conditions in all cases: P. falciparum in erythrocytes, SYBR Green DNA, 72 h; series mostly up to 28.7 µM
AS120 = test system: AS120
Outline: (§1)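 Quantitative HTS: compounds pinned into medium, infected erythrocytes added (0.3% parasitemia, 2.5% hematocrit), 72 h culture at 37 C under 5% CO2. Saponin/Triton lysis with SYBR Green I, overnight RT, then fluorescence read.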

ATS189 = test system: ATS189
Outline: as §1

CP185 = test system: CP185
Outline: as §1

CP191 = test system: CP191
Outline: as §1

CP192 = test system: CP192
Outline: as §1

CP194 = test system: CP194
Outline: as §1

CP201 = test system: CP201
Outline: as §1

CP203 = test system: CP203
Outline: as §1

CP237 = test system: CP237
Outline: as §1

CP238 = test system: CP238
Outline: as §1

CP247 = test system: CP247
Outline: as §1

CP268 = test system: CP268
Outline: as §1

CP305 = test system: CP305
Outline: as §1

DIV30 = test system: DIV30
Outline: as §1

HB3 = test system: HB3
Outline: as §1

P94_40 = test system: P94_40
Outline: as §1

PC49 = test system: PC49
Outline: as §1

TAB109 = test system: TAB109
Outline: as §1

TAB113 = test system: TAB113
Outline: as §1

W2 = test system: W2
Outline: as §1

Measured: Potency

C[C@]12CC[C@H]3c4ccc(O)cc4CC[C@@H]3[C@H]1CC[C@@H]2OP(=O)(O)O
inactive: all assays above

N[C@@H](Cc1ccccc1)C(=O)O
inactive: all assays above
